Assay results taken from PubChem BioAssay (NCATS).
Where “and” joins values, the source holds several entries; their conditions need not be identical. Identical values can stand only once. Inconclusive results are not listed. Where a call stands in place of a potency, no number is given. Calls of active or inactive are those of the source. Unless noted, the call rests on the fitted dose curve.

Biological target: Peroxisome proliferator-activated receptor gamma (Homo sapiens) (UniProt P37231)
Experiment: qHTS assay for small molecule antagonists of peroxisome proliferator-activated receptor gamma signaling (AID 588537; active means well fitted inhibition curve with a large enough effect in the signal ratio, with a control signal flat, not every such curve was filed as active; the % refers to the signal ratio;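 further: reporter cells co-stimulated with 50 nM rosiglitazone agonist during compound treatment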)
Conditions: HEK293 PPARg-UAS-bla, beta-lactamase ratio, antagonist mode; series mostly up to 76.8 µM
How it was run: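 Compounds are tested as concentration series for inhibition of rosiglitazone-driven (50 nM) reporter expression in GeneBLAzer PPAR-gamma-UAS-bla HEK293 cells. After 16 h at 37 C, CCF4 substrate is added for 2 h at room temperature and blue/green fluorescence is measured.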

Chain of Peroxisome proliferator-activated receptor gamma (Homo sapiens) (P37231 whole entry, looked up): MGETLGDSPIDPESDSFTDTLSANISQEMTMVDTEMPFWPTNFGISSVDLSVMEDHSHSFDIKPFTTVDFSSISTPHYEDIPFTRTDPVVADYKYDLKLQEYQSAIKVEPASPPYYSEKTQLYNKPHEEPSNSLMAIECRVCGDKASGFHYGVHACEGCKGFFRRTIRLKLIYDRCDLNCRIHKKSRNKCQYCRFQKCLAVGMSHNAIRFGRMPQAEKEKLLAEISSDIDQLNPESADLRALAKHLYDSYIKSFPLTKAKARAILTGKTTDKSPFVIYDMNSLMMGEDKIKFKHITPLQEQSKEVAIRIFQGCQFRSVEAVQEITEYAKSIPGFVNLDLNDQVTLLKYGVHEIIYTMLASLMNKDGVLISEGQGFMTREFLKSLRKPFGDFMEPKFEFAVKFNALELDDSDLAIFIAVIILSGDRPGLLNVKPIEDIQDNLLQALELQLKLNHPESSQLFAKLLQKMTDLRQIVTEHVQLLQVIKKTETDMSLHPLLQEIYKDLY

Row | Compound | Potency
1 | CC(C)OCC1CO1 (stereo not drawn) | inactive
2 | C/C(Cl)=C/CCl | inactive
3 | c1ccc(COCc2ccccc2)cc1 | inactive
4 | c1ccc2c(c1)ccc1ccccc12 | inactive
5 | Nc1ccc(N=Nc2ccccc2)c(N)c1 | inactive
6 | Cc1ccc(C(=O)O)cc1[N+](=O)[O-] | inactive
7 | OCC(CO)(CBr)CBr | inactive
8 | c1ccncc1 | inactive
9 | CC(=O)OC1CC(C)OC(C)O1 (stereo not drawn) | inactive
10 | C/C=C/C=C/C=O | inactive
11 | CCN(CC)c1ccc2c(C)cc(=O)oc2c1 | inactive
12 | c1ccc(SCCSc2ccccc2)cc1 | inactive
13 | CCCCOC(=O)COc1ccc(Cl)cc1Cl | inactive
14 | CC(=O)OC(C(=O)c1ccccc1)c1ccccc1 (stereo not drawn) | inactive
15 | CC(=O)Nc1cccc(C)c1 | inactive
16 | C=CC1CO1 (stereo not drawn) | inactive
17 | CCOC(=O)C1OC1c1ccccc1 (stereo not drawn) | inactive
18 | COc1ccc(C(=O)Nc2ccccc2)cc1[N+](=O)[O-] | inactive

Biological target: Vitamin D3 receptor (Homo sapiens) (UniProt P11473)
Sequence (P11473 whole entry, looked up): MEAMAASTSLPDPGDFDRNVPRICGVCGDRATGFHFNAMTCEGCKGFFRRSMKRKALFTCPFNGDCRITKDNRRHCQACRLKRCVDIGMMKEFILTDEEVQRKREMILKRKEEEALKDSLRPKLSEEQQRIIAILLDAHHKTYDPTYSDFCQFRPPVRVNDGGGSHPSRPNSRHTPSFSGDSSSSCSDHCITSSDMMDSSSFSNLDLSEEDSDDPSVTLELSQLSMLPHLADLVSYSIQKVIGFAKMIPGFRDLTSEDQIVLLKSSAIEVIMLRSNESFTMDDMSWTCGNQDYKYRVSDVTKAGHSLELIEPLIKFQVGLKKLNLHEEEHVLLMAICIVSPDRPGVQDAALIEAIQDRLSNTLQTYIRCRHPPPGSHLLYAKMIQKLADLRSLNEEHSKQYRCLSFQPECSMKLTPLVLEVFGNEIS
Experiment: qHTS assay for small molecule antagonists of vitamin D receptor signaling (AID 588541);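 further: receptor activated by calcitriol during compound treatment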
Conditions: HEK293T VDR-UAS-bla, beta-lactamase ratio, antagonist mode; series mostly up to 76.7 µM
How it was run: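 VDR-UAS-bla HEK293T cells (2000/well, 2% charcoal-stripped FBS) were treated with titrated compounds plus 1-alpha,25-dihydroxyvitamin D3 (50 nM or 3 nM final) for 16 h at 37 C. CCF4 beta-lactamase fluorescence was read; Hill fits gave IC50.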

Row | Compound | Potency
19 | Nc1cnn([C@@H]2O[C@H](CO)[C@@H](O)[C@H]2O)c(=O)n1 | inactive
20 | CCCCCCCCOc1ccc(C(=O)O)cc1 | inactive
21 | CC(C)OCC1CO1 (stereo not drawn) | inactive
22 | COc1ccc([N+](=O)[O-])cc1N | inactive
23 | Nc1cc(C(=O)O)c(O)c(S(=O)(=O)O)c1 | inactive
24 | Oc1ccc2c(c1)OCO2 | inactive
25 | c1ccncc1 | inactive
26 | CCCCOC(=O)COc1ccc(Cl)cc1Cl | inactive
27 | CCCCCCN | inactive
28 | COc1ccc(C)cc1N | inactive
29 | CCc1ccc(C(c2ccc(CC)cc2)C(Cl)Cl)cc1 | inactive
30 | O=[N+]([O-])c1ccccc1Nc1ccccc1 | inactive
31 | C=CC1CO1 (stereo not drawn) | inactive
32 | CCOC(=O)C1OC1c1ccccc1 (stereo not drawn) | inactive
33 | COc1ccc(C(=O)Nc2ccccc2)cc1[N+](=O)[O-] | inactive

Biological target: Vitamin D3 receptor (Homo sapiens) (UniProt P11473)
Experiment: qHTS assay for small molecule agonists of vitamin D receptor signaling (AID 588543)
Conditions: HEK293T VDR-UAS-bla, beta-lactamase ratio, 16 h; series mostly up to 76.8 µM
How it was run: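 Agonist-mode beta-lactamase reporter: HEK293T VDR-UAS-bla cells in charcoal-stripped 2% FBS, compound series 16 h 37 C, CCF4 2 h RT. EC50 from Hill fit, scaled against DMSO and 50 nM calcitriol control.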

Row | Compound | Potency
34 | CCCCCCCCOc1ccc(C(=O)O)cc1 | inactive
35 | Oc1c(Cl)cc(Cl)c(Cl)c1Cl | inactive
36 | c1ccc(COCc2ccccc2)cc1 | inactive
37 | O=[N+]([O-])c1cccc(I)c1 | inactive
38 | COc1ccc([N+](=O)[O-])cc1N | inactive
39 | O=C(OCc1ccccc1)c1ccccc1O | inactive
40 | C/C=C/C=C/C=O | inactive
41 | c1ccc(SCCSc2ccccc2)cc1 | inactive
42 | CCCCCCN | inactive
43 | COc1ccc(C)cc1N | inactive
44 | CCc1ccc(C(c2ccc(CC)cc2)C(Cl)Cl)cc1 | inactive
45 | O=[N+]([O-])c1ccccc1Nc1ccccc1 | inactive
46 | COc1cc(-c2ccc(N=C=O)c(OC)c2)ccc1N=C=O | inactive
47 | CCOC(=O)C1OC1c1ccccc1 (stereo not drawn) | inactive
48 | COc1ccc(C(=O)Nc2ccccc2)cc1[N+](=O)[O-] | inactive

Tested on: not listed separately
Experiment: qHTS assay for small molecule agonists of retinoid X receptor alpha signaling (AID 588544); further: potency means the concentration at half of the fitted maximal effect
Conditions: HEK293T RXRa-UAS-bla, beta-lactamase reporter, 18 h; 530 nm emission

Row | Compound | max response
49 | CCCCCCc1ccc(-c2ccc(C#N)cc2)cc1 | -25.6%
50 | Nc1cnn([C@@H]2O[C@H](CO)[C@@H](O)[C@H]2O)c(=O)n1 | 11.7%
51 | CCCCCCCCOc1ccc(C(=O)O)cc1 | -15.5%
52 | Oc1c(Cl)cc(Cl)c(Cl)c1Cl | 23.7% and -14.7%
53 | CC(C)OCC1CO1 (stereo not drawn) | -12.5%
54 | C/C(Cl)=C/CCl | -5.41%
55 | CCCCNCC | -3.36%
56 | O=c1[nH]ncc2ccccc12 | 10.5%
57 | c1ccc(COCc2ccccc2)cc1 | -5.39%
58 | O=[N+]([O-])c1cccc(I)c1 | -0.727%
59 | Nc1ccc2c(c1)C(=O)c1ccccc1C2=O | 6.46% and 2.42%
60 | c1ccc2c(c1)ccc1ccccc12 | -6.28%
61 | Nc1ccc(N=Nc2ccccc2)c(N)c1 | 0.404%
62 | Cc1ccc(C(=O)O)cc1[N+](=O)[O-] | 0.231%
63 | COc1ccc([N+](=O)[O-])cc1N | -3.38% and -0.384%
64 | OCC(CO)(CBr)CBr | 0.243% and -1.22%
65 | Nc1cc(C(=O)O)c(O)c(S(=O)(=O)O)c1 | 11.2%
66 | Oc1ccc2c(c1)OCO2 | -4.36%

Row | Compound | max response
67 | c1ccncc1 | 1.38%
68 | CC(=O)OC1CC(C)OC(C)O1 (stereo not drawn) | -9.84% and -8.03%
69 | O=C(OCc1ccccc1)c1ccccc1O | -8.01% and -0.712%
70 | C/C=C/C=C/C=O | -9.87%
71 | c1c[nH]cn1 | 1.75%
72 | c1ccc(SCCSc2ccccc2)cc1 | -9.01%
73 | O=C(O)/C=C/c1ccc(/C=C/C(=O)O)cc1 | 9.62%
74 | CCCCOC(=O)COc1ccc(Cl)cc1Cl | 4.2% and -8.56%
75 | CC(=O)OC(C(=O)c1ccccc1)c1ccccc1 (stereo not drawn) | -6.96%
76 | CCCCCCN | -10.9%
77 | CC(=O)Nc1cccc(C)c1 | -8.8%
78 | CCC(Cl)CC(Cl)C(Cl)C(Cl)C(Cl)C(C)Cl (stereo not drawn) | -26.2%
79 | COc1ccc(C)cc1N | -1.98%
80 | O=[N+]([O-])c1ccccc1Nc1ccccc1 | -18.5%
81 | C=CC1CO1 (stereo not drawn) | -16.9%
82 | COc1cc(-c2ccc(N=C=O)c(OC)c2)ccc1N=C=O | -18.6%
83 | CCOC(=O)C1OC1c1ccccc1 (stereo not drawn) | 2.55%

Biological target: Retinoic acid receptor RXR-alpha (Homo sapiens) (UniProt P19793)
Sequence (P19793 whole entry, looked up): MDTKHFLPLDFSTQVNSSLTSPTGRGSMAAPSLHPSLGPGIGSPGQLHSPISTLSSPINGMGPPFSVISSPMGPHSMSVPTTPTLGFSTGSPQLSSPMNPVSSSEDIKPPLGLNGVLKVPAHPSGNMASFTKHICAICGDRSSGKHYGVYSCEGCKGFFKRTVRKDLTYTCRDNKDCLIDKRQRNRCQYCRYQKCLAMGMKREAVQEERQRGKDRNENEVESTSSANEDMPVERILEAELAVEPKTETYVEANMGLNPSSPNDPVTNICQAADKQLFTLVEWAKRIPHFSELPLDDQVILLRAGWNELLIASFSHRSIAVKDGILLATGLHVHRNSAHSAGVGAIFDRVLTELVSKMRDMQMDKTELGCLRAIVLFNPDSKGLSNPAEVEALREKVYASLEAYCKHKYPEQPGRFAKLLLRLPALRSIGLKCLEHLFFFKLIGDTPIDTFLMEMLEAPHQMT
Experiment: as above
Conditions: HEK293T RXRa-UAS-bla, beta-lactamase reporter, 18 h; series mostly up to 76.7 µM

Row | Compound | Potency
84 | CCCCCCc1ccc(-c2ccc(C#N)cc2)cc1 | inactive
85 | Nc1cnn([C@@H]2O[C@H](CO)[C@@H](O)[C@H]2O)c(=O)n1 | inactive
86 | CCCCCCCCOc1ccc(C(=O)O)cc1 | 39.8 µM (active)
87 | Oc1c(Cl)cc(Cl)c(Cl)c1Cl | inactive
88 | CC(C)OCC1CO1 (stereo not drawn) | inactive
89 | C/C(Cl)=C/CCl | inactive
90 | CCCCNCC | inactive
91 | O=c1[nH]ncc2ccccc12 | inactive
92 | c1ccc(COCc2ccccc2)cc1 | inactive
93 | O=[N+]([O-])c1cccc(I)c1 | inactive
94 | Nc1ccc2c(c1)C(=O)c1ccccc1C2=O | inactive
95 | c1ccc2c(c1)ccc1ccccc12 | inactive
96 | Nc1ccc(N=Nc2ccccc2)c(N)c1 | inactive
97 | Cc1ccc(C(=O)O)cc1[N+](=O)[O-] | inactive
98 | COc1ccc([N+](=O)[O-])cc1N | inactive
99 | OCC(CO)(CBr)CBr | inactive
100 | Nc1cc(C(=O)O)c(O)c(S(=O)(=O)O)c1 | inactive
101 | Oc1ccc2c(c1)OCO2 | inactive

Row | Compound | Potency
102 | c1ccncc1 | inactive
103 | CC(=O)OC1CC(C)OC(C)O1 (stereo not drawn) | inactive
104 | O=C(OCc1ccccc1)c1ccccc1O | inactive
105 | C/C=C/C=C/C=O | inactive
106 | c1c[nH]cn1 | inactive
107 | c1ccc(SCCSc2ccccc2)cc1 | inactive
108 | O=C(O)/C=C/c1ccc(/C=C/C(=O)O)cc1 | inactive
109 | CCCCOC(=O)COc1ccc(Cl)cc1Cl | inactive
110 | CC(=O)OC(C(=O)c1ccccc1)c1ccccc1 (stereo not drawn) | inactive
111 | CCCCCCN | inactive
112 | CC(=O)Nc1cccc(C)c1 | inactive
113 | CCC(Cl)CC(Cl)C(Cl)C(Cl)C(Cl)C(C)Cl (stereo not drawn) | inactive
114 | COc1ccc(C)cc1N | inactive
115 | O=[N+]([O-])c1ccccc1Nc1ccccc1 | inactive
116 | C=CC1CO1 (stereo not drawn) | inactive
117 | COc1cc(-c2ccc(N=C=O)c(OC)c2)ccc1N=C=O | inactive
118 | CCOC(=O)C1OC1c1ccccc1 (stereo not drawn) | inactive
